Results from PubChem BioAssay AID2708 (National Center for Advancing Translational Sciences (NCATS), 2010).
This is one part of the list. Results filed as inconclusive are left out. Calls of active or inactive are those of the source. Calls come from the whole dose curve; as a rule, active = well fitted inhibition curve with a large enough effect; inconclusive = small, poorly fitted or top-dose-only effect; inactive = no such curve, though single readings can be large or run the other way.

Target: ATP-dependent DNA helicase Q1 (Homo sapiens) (UniProt P46063)
Assay: Confirmation qHTS Assay for Inhibitors of RecQ-Like Dna Helicase 1 (RECQ1); note: nearly all actives have a fitted effect of over 45% in size
Settings: RECQ1 helicase DNA unwinding, fluorescence
Description: Survival of cells and the faithful propagation of the genome depend on elaborate mechanisms of detecting and repairing DNA damage. Treatment of advanced cancer relies on radiation therapy or chemotherapy, which kill cancer cells by causing extensive DNA damage. It is often found, that cancer cells develop resistance to therapy through enhanced activity of DNA repair functions; this has led to an increased interest in developing drugs that interfere with DNA repair, which could sensitize cancer cells to conventional therapy.
This validation qHTS assay pertains to human RECQ1, which is important in resolving abnormal DNA structures formed during replication or homologous recombination. Shutting down the expression of RECQ1 leads to chromosomal instability and higher radiation sensitivity in cultured cells.
The validation assay was a fluorescence quenching based kinetic qHTS for RECQ1 Helicase DNA unwinding. The activity was measured as ATP-dependent separation of a 20-bp DNA duplex extended by 30-nt single-stranded tails (forked duplex). The forked DNA substrate was tagged with rhodamine fluorophore (carboxytetramethyl rhodamine, TAMRA) and BHQ-2 (Black Hole Quencher 2) dark quencher. Strand separation results in an increase in the fluorescence of TAMRA (excitation 525 nm, emission 598 nm). […]
Potency is the fitted concentration of half-maximal effect.

Chain of ATP-dependent DNA helicase Q1 (Homo sapiens) (P46063 whole entry, looked up): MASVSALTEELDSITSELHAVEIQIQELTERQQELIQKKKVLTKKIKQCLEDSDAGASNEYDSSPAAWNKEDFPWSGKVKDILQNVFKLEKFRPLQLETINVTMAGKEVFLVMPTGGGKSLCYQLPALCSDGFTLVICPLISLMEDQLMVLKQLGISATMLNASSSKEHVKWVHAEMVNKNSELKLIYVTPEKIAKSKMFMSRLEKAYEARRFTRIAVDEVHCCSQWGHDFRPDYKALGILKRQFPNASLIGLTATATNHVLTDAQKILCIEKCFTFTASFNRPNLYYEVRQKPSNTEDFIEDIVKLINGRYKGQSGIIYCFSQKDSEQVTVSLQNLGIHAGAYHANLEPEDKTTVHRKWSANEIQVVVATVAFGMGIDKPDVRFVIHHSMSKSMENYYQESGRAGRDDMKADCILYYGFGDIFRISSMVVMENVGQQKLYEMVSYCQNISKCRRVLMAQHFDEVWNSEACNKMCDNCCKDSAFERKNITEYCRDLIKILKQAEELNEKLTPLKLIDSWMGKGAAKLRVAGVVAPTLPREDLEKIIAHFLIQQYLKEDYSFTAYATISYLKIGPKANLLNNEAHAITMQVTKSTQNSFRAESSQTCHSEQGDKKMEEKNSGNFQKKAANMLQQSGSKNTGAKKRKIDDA

Structure (SMILES): O=C(O)c1cc[c]([Sb](=[O])([OH])[OH])cc1[N+](=O)[O-]
- Potency: 913 nM (active)
